Source: PubChem BioAssay
A selection follows.
aSyn UTR act – Activators working through SNCA 5'UTR binding (MLPCN). alpha-synuclein 5'UTR reporter, activators screen. activity score, % (tested at 7.5 µM), hits read low. 300,000 tested, 7.1% active. AID 1814; in the data active = activity score below about -60%
Of the large screens only hits and unclear results are named; the others gave an inactive call.

CCOc1cccc(OCCn2cnc3ccccc3c2=O)c1	aSyn UTR act -79
NC(=O)c1ccc(NC(=O)C#Cc2ccccc2)cc1	aSyn UTR act -111.9
O=C1C(=O)N(c2ccccc2)C(c2ccccc2[N+](=O)[O-])/C1=C(\O)c1ccccc1 (stereo unspecified)	aSyn UTR act -93.2
Cc1cccc(CCNc2nc3ccc(C)cc3n3cnnc23)c1	aSyn UTR act -156
Cc1ccc2ccc(C3C(=O)c4ccccc4C3=O)nc2c1	aSyn UTR act -146
COc1cccc(OCc2cc(C(=O)N3CCNC(=O)C3Cc3ccccc3)no2)c1 (stereo unspecified)	aSyn UTR act -74
CCOC(=O)c1ccc(N=c2scc(C)n2CC)cc1	aSyn UTR act -91
CC(C)(C)c1ccc(C(=O)NCc2ccccc2)cc1	aSyn UTR act -88
O=c1c2c3c(sc2nc2sc(C4CC4)nn12)CCCC3	aSyn UTR act -130
O=c1c2ccccc2c(-c2ccc(O)cc2)nn1-c1cccc(C(F)(F)F)c1	none
COc1ccccc1CNC(=O)CN1C(=O)c2cccc(N)c2C1=O	aSyn UTR act -65
CN(C)/C=N/c1ncc(C(=O)c2ccc3ccccc3c2)s1	aSyn UTR act -81.2
Cc1cccnc1Nc1nc(-c2ccc(F)cc2)cs1	aSyn UTR act -226
Cc1n[nH]c(C)c1CCOc1ccc(C(C)C)cc1	aSyn UTR act -83.8
N#CCc1ccc(C(=O)c2ccccc2)s1	aSyn UTR act -70
O=C(Nc1cc(Br)ccc1O)c1cc(-c2ccc3c(c2)OCO3)on1	aSyn UTR act -108.4
Cc1ccc(C(=O)c2coc3ccc(O)cc23)cc1	aSyn UTR act -64
O=[N+]([O-])c1ccc(-c2nc(-c3ccncc3)no2)cc1	aSyn UTR act -74
O=C(NNC(=S)Nc1ccccc1)c1cccs1	aSyn UTR act -231
Cc1ccccc1OCCN1C(=O)c2ccccc2C1=O	aSyn UTR act -93
CCCOC(c1ccccc1)(c1ccc(C(F)(F)F)cc1)C(Oc1nc(C)cc(C)n1)C(=O)O (stereo unspecified)	none
Cc1cc(C)n(-c2ccc(C(=O)Nc3nc4ccccc4s3)cc2)n1	aSyn UTR act -97
CCc1ccc(NC(=O)CCC(=O)Nc2nnc(C(F)(F)F)s2)cc1	aSyn UTR act -73
CC(=O)Nc1cccc(NC(=S)Nc2cccc3ccccc23)c1	aSyn UTR act -116
N#Cc1ccc(-c2cccs2)nc1SCc1cccnc1	none
O=c1c2c(nc3cc(-c4ccc(Cl)cc4)[nH]n13)CCS2	aSyn UTR act -132
COc1ccc2[nH]cc(/C=C/C(=O)c3ccccc3)c2c1	aSyn UTR act -245
O=C(Nc1nc(-c2cccs2)cs1)c1ccc(Cl)s1	aSyn UTR act -146.5
CCCCC(=O)N1CCN(c2nc3ccc(Cl)cc3s2)CC1	aSyn UTR act -148
CC(C)(C)CC(=O)Nc1cccc(-c2cn3cccnc3n2)c1	aSyn UTR act -107.2
CCOc1ccc(C(=O)NC(=S)Nc2ccccn2)cc1[N+](=O)[O-]	aSyn UTR act -104
Cc1ccc(Nc2cc(C)c3ccc(O)cc3n2)cc1C	aSyn UTR act -93.7
O=C(CN1CCC(NC(=O)c2cccc(F)c2)CC1)Nc1ccc(Br)cc1	none
Cc1c(N=c2c(=O)c3ccccc3c2=O)c(=O)n(-c2ccccc2)n1C	aSyn UTR act -140.1
CCC(=O)NC(c1ccccc1OC)c1ccc2cccnc2c1O (stereo unspecified)	none
COCCN(C(C)=O)c1nnc(-c2ccccn2)s1	aSyn UTR act -66
CCOc1ccc(N(C(=O)c2cc3ccccc3oc2=O)C2C=CS(=O)(=O)C2)cc1 (stereo unspecified)	aSyn UTR act -88
O=C(NCc1ccco1)c1sc2cc(Cl)ccc2c1Cl	aSyn UTR act -65.9
Cc1snc2sc(C(=O)c3ccc(Br)cc3)c(N)c12	aSyn UTR act -101.4
COc1ccc(-c2[nH]ncc2CN2CCC(O)(c3ccc(Cl)cc3)CC2)cc1	none
O=C(CSc1nc2ccccc2o1)c1ccccc1	aSyn UTR act -95.1
Cc1ccc(-c2csc3nc(C)n(N)c(=O)c23)o1	aSyn UTR act -130
O=C1c2ccccc2C(=O)N1CCOc1ccccc1	aSyn UTR act -96
CCOc1ccc(NC(=O)c2ccc(NC(=O)COC(=O)Cc3ccc(OC)cc3)cc2)cc1	aSyn UTR act -93.3
CCOC(=O)N1CCN(C(=O)CSCC(=O)Nc2nc(-c3ccc(-c4ccccc4)cc3)cs2)CC1	aSyn UTR act -125.7
c1ccc(-c2cc3ccccc3[nH]2)cc1	aSyn UTR act -139
Clc1ccc(SCc2cc(-c3ccccc3)on2)cc1	aSyn UTR act -75
c1ccc(-c2csc(N3CCOCC3)n2)cc1	aSyn UTR act -145
Nc1nc(COc2ccccc2)cs1	aSyn UTR act -67.2
CC1=C(CC(=O)c2ccc(Cl)cc2)C(=O)c2ccccc2C1=O	aSyn UTR act -70
Cc1cc(C)nc(NC(=O)/C=C/c2ccccc2Cl)c1	aSyn UTR act -185
Cc1nc(C)c(-c2csc(Nc3ncccc3C)n2)s1	aSyn UTR act -240
O=C(COC(=O)c1cccnc1Cl)Nc1nc(-c2ccccc2)cs1	aSyn UTR act -63.0
O=C(NC1CCCCCC1)c1ccc(CN2CCOCC2)cc1	aSyn UTR act -122
Cc1ccc(C(=O)c2coc3ccc(O)c(Cl)c23)cc1	aSyn UTR act -163
COc1ccc(C(=S)Nc2ccc(N(C)C)cc2)cc1	aSyn UTR act -99
Cc1ccc(NC(=O)C2COc3ccccc3O2)cc1C (stereo unspecified)	aSyn UTR act -171
COCCN(CCOC)c1ncnc2c1cnn2-c1ccc(Cl)cc1	aSyn UTR act -139
CCCOc1ccc(N2C(=O)CC(N(O)c3ccccc3)C2=O)cc1 (stereo unspecified)	aSyn UTR act -77
COc1ccc(C(=O)NCCC2=CCCCC2)cc1	none
Cc1ccc(-n2ncc3c(SCC(=O)NNC(=O)c4ccco4)ncnc32)cc1	aSyn UTR act -106
O=C(O)c1cnn(-c2nc(-c3ccc(Cl)cc3)cs2)c1C(F)(F)F	aSyn UTR act -92
Cc1ccc(N/C=C2/Sc3ccccc3NC2=O)cc1	aSyn UTR act -175.0
COc1cc(C=O)ccc1OCc1ccccc1Br	aSyn UTR act -202
CN1CCC(=O)N([C@H](CSc2ccc(Br)cc2)c2ccccc2)CC1	aSyn UTR act -104
O=[N+]([O-])c1ccc(Cl)cc1Sc1nc2ccccc2o1	none
Cc1cccc(NC(=O)C2COc3ccccc3O2)c1 (stereo unspecified)	aSyn UTR act -115
COc1ccc(C2CC(C)(c3ccc(OC)cc3)Nc3ccccc3N2)cc1 (stereo unspecified)	aSyn UTR act -191.8
O=C(CSCc1cccc(F)c1)NCc1ccccc1	aSyn UTR act -75
CC1CCN(c2oc(-c3cccc4ccccc34)nc2C#N)CC1	aSyn UTR act -142
COc1ccc(CNC(=O)c2cc(C3CC3)on2)cc1	aSyn UTR act -106.2
CSCC(=O)N1CCc2ccc(NC(=O)c3ccccc3Cl)cc2C1	aSyn UTR act -117.4
Cn1ccsc1=NC(=O)c1ccc(S(=O)(=O)C(F)F)cc1	aSyn UTR act -96
O=C1C2=C(c3ccccc31)[N+](=O)[C@@H]1CCCC[C@@H]1N2[O-]	aSyn UTR act -94.3
Cc1cc(C(=O)COC(=O)c2ccc3c(c2)OCO3)c(C)n1Cc1cccs1	aSyn UTR act -65.5
Cc1cc(N2CCOCC2)nc2ccc(NC(=O)CCC(=O)N3CCN(c4ccc(F)cc4)CC3)cc12	aSyn UTR act -72
COC(=O)c1cc(CSc2nc3ccccc3[nH]2)oc1C	aSyn UTR act -173.3
C/C(=N\NC(=O)c1cc(-c2ccc(C)s2)[nH]n1)c1ccco1	aSyn UTR act -168
COc1cccc(-c2nc3ccc([N+](=O)[O-])cc3o2)c1	aSyn UTR act -120
Clc1ccccc1CSc1nnc(-c2ccncc2)o1	aSyn UTR act -127
COc1ccc(N=c2scc(-c3ccc(OC)cc3)n2CCO)cc1	aSyn UTR act -66
Cc1ccc(CSc2ncnc3c2cnn3-c2ccccc2)cc1	aSyn UTR act -137
COC(=O)c1ccccc1NC(=O)NCCc1ccccc1OC	aSyn UTR act -133.7
